{
  "source": "PubChem BioAssay AID430",
  "about": "(Sanford-Burnham Center for Chemical Genomics, 2006)",
  "note": "About 1,100 (1.7%) of roughly 63,000 compounds were called active. Only a selection was taken, and actives are over-represented in it overall. Potency and affinity values are given separately. Unmarked numbers belong to inactive results. Cut-off read from the data, not from the text of the source: active = cytotoxicity above about 50%; inactive = the rest.",
  "data": [
    {"assay": "cytotoxicity in HPDE-C7 cells, cell-based, fluorescence, HTS (AID 430);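 note: cells exposed to compound for 48 hours before viability readout; 0% = vehicle and 100% = reference cytotoxic drug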", "details": "HPDE-C7 pancreatic duct cells viability, at 10 µM, hits give high values", "values": [
      {"smiles": "O=C(c1cc2nc(-c3ccco3)cc(C(F)(F)F)n2n1)N1CCCc2ccccc21", "cytotoxicity": "-11.2%"},
      {"smiles": "Nc1nnc(SCc2ccc(F)cc2)s1", "cytotoxicity": "-16.7%"},
      {"smiles": "Cc1cc(NC(=O)c2cc3n(n2)C(C(F)(F)F)CC(c2ccc(Cl)c(Cl)c2)N3)no1", "note": "(stereo not given)", "cytotoxicity": "2.8%"},
      {"smiles": "CC1(C)COCN1S(=O)(=O)c1ccc(C(=O)Nc2nnc(-c3ccc(Cl)s3)o2)cc1", "cytotoxicity": "95.1% (active)"},
      {"smiles": "OCCNc1nc(Nc2ccccc2)nc(Nc2ccccc2)n1", "cytotoxicity": "2.2%"},
      {"smiles": "CCOC(=O)c1cn2c3c(c(F)c(F)c(F)c3c1=O)SC(N1CCCC1)=N2", "cytotoxicity": "62.5% (active)"},
      {"smiles": "N#Cc1nc(-c2ccc(F)cc2)oc1N1CCCC1", "cytotoxicity": "-7.6%"},
      {"smiles": "Cc1nc2ccc(S(=O)(=O)NCC(=O)N3CCC(C)CC3)cc2s1", "cytotoxicity": "-1%"},
      {"smiles": "CN(C)S(=O)(=O)n1cnc(-c2ccccc2)c1-c1ccccc1", "cytotoxicity": "-7.9%"},
      {"smiles": "COc1nc(Nc2nc3ccccc3c(=O)[nH]2)nc2ccc(C)cc12", "cytotoxicity": "86.7% (active)"},
      {"smiles": "O=c1[nH]c(NCCCO)nc2c1C1(CCCC1)Cc1ccccc1-2", "cytotoxicity": "23.9%"},
      {"smiles": "O=C(NCCCNC(=O)c1ccccn1)c1ccccn1", "cytotoxicity": "15.3%"},
      {"smiles": "CCCc1nc(SCC(=O)N2CCN(c3ccccc3)CC2)c2c(=O)n(C)c(=O)n(C)c2n1", "cytotoxicity": "0%"},
      {"smiles": "CCCCOCCCNC(=O)Cc1cccs1", "cytotoxicity": "-16.7%"},
      {"smiles": "Cn1c(Cl)cnc1C1CC(=O)c2cc(Cl)ccc2O1", "note": "(stereo not given)", "cytotoxicity": "69.6% (active)"},
      {"smiles": "Cc1ccc2cc3c(N)c(C(=O)N4CCOCC4)sc3nc2c1", "cytotoxicity": "-0.1%"},
      {"smiles": "CCCCCN=Cc1c(C)[nH]n(-c2nc3ccccc3s2)c1=O", "cytotoxicity": "1.2%"},
      {"smiles": "COCCOC(=O)c1c(C)oc2ccc(NS(=O)(=O)c3ccccc3)cc12", "cytotoxicity": "12.7%"},
      {"smiles": "CCOc1ccccc1C1CC(=O)Nc2cc3c(cc21)OCO3", "note": "(stereo not given)", "cytotoxicity": "59.7% (active)"},
      {"smiles": "CCOC(=O)CSC1=C(C#N)C(c2ccc3c(c2)OCO3)CC(=O)N1", "note": "(stereo not given)", "cytotoxicity": "43.8%"},
      {"smiles": "CC(=O)C1=C(O)C(=O)N(Cc2ccco2)C1c1ccccc1", "note": "(stereo not given)", "cytotoxicity": "-10.9%"},
      {"smiles": "CCCCOc1ccc(-c2c(C#N)c(N)nc(SCC(N)=O)c2C#N)cc1", "cytotoxicity": "82.5% (active)"},
      {"smiles": "CC1(C)Cc2nc3oc4c(=S)nc[nH]c4c3cc2CO1", "cytotoxicity": "-4.7%"},
      {"smiles": "Cc1ccc(S(=O)(=O)Nc2ccc(NC(=O)CN3CCCCC3)cc2)cc1", "cytotoxicity": "-3%"},
      {"smiles": "COC(=O)c1cccc(S(=O)(=O)N2CCN(c3nc4ccccc4s3)CC2)c1", "cytotoxicity": "-5.4%"},
      {"smiles": "CCN(CC)S(=O)(=O)c1cccc(C(=O)N2CCCCC2)c1", "cytotoxicity": "1.9%"},
      {"smiles": "COc1ccccc1NC(=O)c1ccc(-c2ccccc2F)o1", "cytotoxicity": "-0.2%"},
      {"smiles": "CC1(C)Cc2c(sc3c2c(=N)n(Cc2ccco2)c(=O)n3CC(=O)Nc2ccc(Cl)cc2)CO1", "cytotoxicity": "51.5% (active)"},
      {"smiles": "COC(=O)Cc1cc(=O)n(-c2nc3ccccc3[nH]2)[nH]1", "cytotoxicity": "-3%"},
      {"smiles": "COc1ccc2sc(C)nc2c1NC(C)=O", "cytotoxicity": "-5.3%"},
      {"smiles": "COCCCn1c2nc3ccccc3nc2c2c(=O)n(Cc3ccccc3Cl)cnc21", "cytotoxicity": "-8.1%"},
      {"smiles": "Cc1ccc(S(=O)(=O)C2(C(=O)N3CCCCCC3)CC2)cc1", "cytotoxicity": "6%"},
      {"smiles": "O=C(Nc1ccc2nc(-c3ccco3)c(-c3ccco3)nc2c1)N1CCCCCC1", "cytotoxicity": "29.1%"},
      {"smiles": "Cc1c(-c2ccccc2)nc(N)c(C#N)c1-c1ccco1", "cytotoxicity": "-4.2%"},
      {"smiles": "CCc1c(C)nc(Nc2nc(C)c3cc(OC)ccc3n2)[nH]c1=O", "cytotoxicity": "56.1% (active)"},
      {"smiles": "O=c1c2ccccc2nc(SCc2cc(F)cc3c2OCOC3)n1Cc1ccco1", "cytotoxicity": "-2.2%"},
      {"smiles": "O=C(O)C1C(c2ccccc2)C(C(=O)OCCCO)C1c1ccccc1", "note": "(stereo not given)", "cytotoxicity": "4.7%"},
      {"smiles": "CC(=O)c1cccc(NC(=O)c2ccc(NS(C)(=O)=O)cc2)c1", "cytotoxicity": "17.5%"},
      {"smiles": "Cc1ccc(S(=O)(=O)Cn2nnnc2C(CC(C)C)N2CCN(C(=O)c3ccco3)CC2)cc1", "note": "(stereo not given)", "cytotoxicity": "4.4%"},
      {"smiles": "COc1ccc(/C(O)=C2\\C(=O)C(=O)N(c3cc(C)on3)C2c2ccccc2OC)cc1", "note": "(stereo not given)", "cytotoxicity": "-1.9%"},
      {"smiles": "COc1ccc(S(=O)(=O)N2CCCC2C(=O)Nn2cnnc2)cc1", "note": "(stereo not given)", "cytotoxicity": "-10.2%"},
      {"smiles": "COc1ccccc1N1CCN(C(=O)c2ccc(CS(=O)(=O)c3ccccc3OC)o2)CC1", "cytotoxicity": "-8.2%"},
      {"smiles": "Cc1ccc2c(c1)c1c(n2CC(O)Cn2c(C)nc3ccccc32)C(=O)CCC1", "note": "(stereo not given)", "cytotoxicity": "-12.3%"},
      {"smiles": "CN1CCN(S(=O)(=O)c2ccc3c4c(cccc24)C(=O)N3)CC1", "cytotoxicity": "5.6%"},
      {"smiles": "CCCCN(CC)S(=O)(=O)c1ccc(C(=O)Nc2nnc(-c3ccccc3Cl)o2)cc1", "cytotoxicity": "59.8% (active)"},
      {"smiles": "Cc1nn(-c2ccccc2C(=O)O)c(=O)c2ccccc12", "cytotoxicity": "0.5%"},
      {"smiles": "N=c1c2c(-c3ccccc3)c(-c3ccccc3)n(Cc3ccco3)c2ncn1CCN1CCOCC1", "cytotoxicity": "29.6%"},
      {"smiles": "O=C(COc1ccc(S(=O)(=O)NC2CCCCC2)cc1Cl)NCC1CCCO1", "note": "(stereo not given)", "cytotoxicity": "-2.7%"},
      {"smiles": "COc1ccc(S(=O)(=O)N2CCOCC2)c(Cl)c1Cl", "cytotoxicity": "-17.3%"},
      {"smiles": "CCc1c(C)nc2ncnn2c1N1CCC(C(=O)Nc2cccc(C(C)=O)c2)CC1", "cytotoxicity": "-7.9%"}
    ]}
  ]
}
